For 37 compounds, outcome results are on record in PubChem BioAssay (EPA / NIEHS).

Each structure is given as a SMILES string. Records with an inconclusive call do not appear. Activity calls are given as the source filed them. Rule for the calls: active = hit-call score of the fitted dose curve at least 0.9, where 1 is the maximum; inconclusive = response in the unintended direction; inactive = score below 0.9.

Sequence of Oxysterols receptor LXR-alpha (Homo sapiens) (Q13133 whole entry, looked up, the tested form may be a part): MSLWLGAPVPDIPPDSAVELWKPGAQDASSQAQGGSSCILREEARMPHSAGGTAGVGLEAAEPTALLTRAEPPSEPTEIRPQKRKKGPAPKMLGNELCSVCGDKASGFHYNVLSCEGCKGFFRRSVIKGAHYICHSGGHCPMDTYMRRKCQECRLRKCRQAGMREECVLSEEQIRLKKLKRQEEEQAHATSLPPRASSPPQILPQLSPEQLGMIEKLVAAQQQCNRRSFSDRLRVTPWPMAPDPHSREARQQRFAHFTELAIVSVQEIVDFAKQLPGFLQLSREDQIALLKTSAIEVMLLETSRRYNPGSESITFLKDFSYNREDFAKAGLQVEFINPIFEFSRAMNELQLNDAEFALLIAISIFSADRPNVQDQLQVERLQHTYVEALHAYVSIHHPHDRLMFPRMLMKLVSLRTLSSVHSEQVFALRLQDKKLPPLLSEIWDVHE
Sequence of Glucocorticoid receptor (Homo sapiens) (P04150 whole entry, looked up, the tested form may be a part): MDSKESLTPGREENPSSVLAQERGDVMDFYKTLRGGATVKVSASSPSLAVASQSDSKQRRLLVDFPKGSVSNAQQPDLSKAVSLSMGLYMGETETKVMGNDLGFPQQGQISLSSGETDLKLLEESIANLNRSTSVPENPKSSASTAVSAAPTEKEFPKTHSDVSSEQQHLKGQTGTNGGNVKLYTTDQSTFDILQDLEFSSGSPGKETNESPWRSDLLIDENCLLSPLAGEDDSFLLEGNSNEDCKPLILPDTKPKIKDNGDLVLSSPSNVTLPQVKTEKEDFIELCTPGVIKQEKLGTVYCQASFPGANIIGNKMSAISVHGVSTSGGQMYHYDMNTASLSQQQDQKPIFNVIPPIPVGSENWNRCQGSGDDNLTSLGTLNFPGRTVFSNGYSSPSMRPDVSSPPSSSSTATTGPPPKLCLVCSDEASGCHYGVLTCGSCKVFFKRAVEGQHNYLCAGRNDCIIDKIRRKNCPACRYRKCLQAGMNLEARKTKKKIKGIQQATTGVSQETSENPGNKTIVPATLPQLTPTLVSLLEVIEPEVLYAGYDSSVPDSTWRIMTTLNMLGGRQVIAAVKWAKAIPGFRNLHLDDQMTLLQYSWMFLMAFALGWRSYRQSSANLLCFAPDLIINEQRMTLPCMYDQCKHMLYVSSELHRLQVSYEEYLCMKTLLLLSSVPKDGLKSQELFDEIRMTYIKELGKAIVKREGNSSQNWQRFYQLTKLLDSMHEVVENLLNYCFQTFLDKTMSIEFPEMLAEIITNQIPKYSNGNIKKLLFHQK
Sequence of Hepatocyte nuclear factor 4-alpha (Homo sapiens) (P41235 whole entry, looked up, the tested form may be a part): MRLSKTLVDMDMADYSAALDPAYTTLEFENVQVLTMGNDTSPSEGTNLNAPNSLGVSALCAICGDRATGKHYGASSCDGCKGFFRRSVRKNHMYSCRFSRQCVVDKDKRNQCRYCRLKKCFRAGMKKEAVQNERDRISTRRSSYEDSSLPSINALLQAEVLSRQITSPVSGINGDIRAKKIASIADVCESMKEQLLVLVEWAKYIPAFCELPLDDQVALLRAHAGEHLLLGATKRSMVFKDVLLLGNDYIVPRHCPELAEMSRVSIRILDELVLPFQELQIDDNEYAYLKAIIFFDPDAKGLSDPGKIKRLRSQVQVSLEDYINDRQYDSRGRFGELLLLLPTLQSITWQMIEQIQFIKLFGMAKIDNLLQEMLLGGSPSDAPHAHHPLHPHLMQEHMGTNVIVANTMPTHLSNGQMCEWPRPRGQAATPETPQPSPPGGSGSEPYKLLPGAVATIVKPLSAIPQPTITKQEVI

One test addresses Glucocorticoid receptor (Homo sapiens) (UniProt P04150). As to the kind of experiment: ATG_GR_TRANS: Attagene TRANS-FACTORIAL HepG2 Assay for human Glucocorticoid Receptor (GR) (AID 2282978).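 Note: activators score as hits since higher reporter transcript over DMSO is fitted.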 The following applies: HepG2 Attagene TRANS GR reporter, mRNA transcription. The method, boiled down: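 HepG2 transient transfection, multiple reporter units, GAL4-UAS under NR-GAL4 chimera control. 24 h treatment. Reporter mRNA by RT-PCR/CE fluorescence, DMSO as negative control.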
Regarding `O=C(O)CCCC(=O)O`, the call was inactive.
Consider `Clc1cc(Cl)c(Cl)c(Cl)c1Cl`, for which the outcome was inactive.
Regarding `N#Cc1ccc(C(c2ccc(C#N)cc2)n2cncn2)cc1`, the call was inactive.
As for `CC1CCC(=O)C1=O` (centres undefined), the compound was called inactive.
`CC(C)CCCCCOC(=O)CS`: the call was inactive.
As for `Cc1ccc(S(=O)(=O)N=C=O)cc1`, the outcome was inactive.
Regarding `CC(=O)OCc1ccccc1`, the outcome was inactive.
For `CCCCCCCCCCCC(=O)N(C)CC(=O)O`, the call was inactive.
Consider `CCCCOCCOCCOC(C)=O`, for which the compound was called inactive.
`Nc1cccc(N)n1`: the compound was classed as inactive.
As for `CCCSSCCC`, the outcome was inactive.
As for `C[Si]1(C)O[Si](C)(C)O[Si](C)(C)O[Si](C)(C)O[Si](C)(C)O1`, the result was inactive.
Consider `CC(=O)c1ccc(S(=O)(=O)NC(=O)NC2CCCCC2)cc1`, for which the outcome was inactive.
On the same count and under the same terms, under `O=C(Oc1ccccc1)c1ccccc1C(=O)Oc1ccccc1` stands “inactive”; under `Cc1c(C(=O)c2c[nH]n(C)c2=O)ccc(S(C)(=O)=O)c1C1=NOCC1`, “inactive”.
Same read-out and setting: under `CO[Si](CCCS)(OC)OC` stands “inactive”; under `CCOC(=O)CC(=O)c1ccccc1`, “inactive”.
On to `Cc1c(Cl)cccc1Cl`, for which the compound was called inactive.

In the next test the target is Bile acid receptor (Homo sapiens) (UniProt Q96RI1). As to the kind of experiment: ATG_FXR_TRANS: Attagene TRANS-FACTORIAL HepG2 Assay for Farnesoid X Receptor (FXR) (AID 2282979).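 Note: hits raise reporter mRNA above DMSO so AC50 marks FXR activation.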 The conditions noted are these: HepG2 Attagene TRANS FXR-GAL4 reporter transcription. The method, boiled down: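 HepG2 cells were transiently transfected with GAL4-UAS reporters driven by chimeric NR-Gal4 proteins and dosed for 24 h. Reporter mRNA was quantified by RT-PCR, fluorescent labelling, HpaI digestion and capillary electrophoresis, with gain of signal scored versus DMSO.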
Sequence of Bile acid receptor (Homo sapiens) (Q96RI1 whole entry, looked up, the tested form may be a part): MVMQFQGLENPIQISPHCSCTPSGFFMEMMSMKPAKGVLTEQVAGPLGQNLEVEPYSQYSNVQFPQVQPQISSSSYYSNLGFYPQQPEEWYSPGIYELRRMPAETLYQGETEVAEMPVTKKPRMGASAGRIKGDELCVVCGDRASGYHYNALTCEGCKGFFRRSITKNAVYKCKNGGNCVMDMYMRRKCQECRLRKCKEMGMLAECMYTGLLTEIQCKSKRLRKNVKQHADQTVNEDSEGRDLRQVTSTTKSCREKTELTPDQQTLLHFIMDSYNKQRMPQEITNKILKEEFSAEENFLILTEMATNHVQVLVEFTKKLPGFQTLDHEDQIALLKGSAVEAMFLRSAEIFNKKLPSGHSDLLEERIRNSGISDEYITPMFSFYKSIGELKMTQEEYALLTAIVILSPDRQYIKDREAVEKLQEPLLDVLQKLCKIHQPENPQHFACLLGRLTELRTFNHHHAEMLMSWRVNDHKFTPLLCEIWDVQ
Consider `CC1(C)CC(O)CC(C)(C)N1[O]`, for which the result was inactive.
On to `CCC1COC(=O)O1` (centres undefined), for which the compound was classed as inactive.
Regarding `CCCCCC(=O)OCC`, the outcome was inactive.
On the same count and under the same terms, under `Oc1ccc(/C=C/c2cc(O)cc(O)c2)cc1` stands “inactive”; under `CC(C)C(=O)OCCc1ccccc1`, “inactive”; under `CC1(C)C(=O)N(CO)C(=O)N1CO`, “inactive”.
Regarding `CC(C)(C)NC(=O)[C@H]1CC[C@H]2[C@@H]3CC[C@H]4NC(=O)C=C[C@]4(C)[C@H]3CC[C@]12C`, the outcome was inactive.
Consider `CCN1CN(CC)CN(CC)C1`, for which the compound was called inactive.
Same read-out and setting: under `CCC(C)c1ccccc1` (centres undefined) stands “inactive”; under `CC1CCC(C(C)(C)S)C(=O)C1` (centres undefined), “inactive”; under `Cc1cc(C)n(CO)n1`, “inactive”.
Regarding `C1CCSC1`, the outcome was inactive.
With `Cc1noc(NS(=O)(=O)c2ccc(N)cc2)c1C`, the compound was classed as inactive.
Same read-out and setting: as for `C=CC(=O)OCCCCCCCC(C)C`, the entry is “inactive”; as for `CCOC(=O)OC(=O)OCC`, “inactive”.
With `CC(=O)c1ccccc1O`, the outcome was inactive.
In the case of `CCNc1nc(NC(C)(C)C)nc(OC)n1`, the compound was called inactive.
`CCCCNS(=O)(=O)c1ccccc1`: the result was inactive.
On to `Clc1cccnc1`, for which the compound was classed as inactive.

For the next test, the target named is Oxysterols receptor LXR-alpha (Homo sapiens) (UniProt Q13133). Put plainly: ATG_LXRa_TRANS: Attagene TRANS-FACTORIAL HepG2 Assay for human Liver X Receptor alpha (LXRa) (AID 2282980). The following applies: HepG2 Attagene TRANS reporter, LXRa transactivation. The method, boiled down:
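HepG2 cells transiently transfected with GAL4-UAS reporter units for chimeric NR-Gal4 proteins, exposed to chemicals for 24 h. Reporter mRNA quantified by RT-PCR and capillary electrophoresis; gain of signal fitted relative to DMSO.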
In the case of `CCC1COC(=O)O1` (centres undefined), the compound was classed as inactive.
Consider `CCCCCC(=O)OCC`, for which the call was inactive.
`Oc1ccc(/C=C/c2cc(O)cc(O)c2)cc1`: the compound was called inactive.
In the case of `CC(C)C(=O)OCCc1ccccc1`, the compound was called inactive.
In the case of `CC1(C)C(=O)N(CO)C(=O)N1CO`, the outcome was inactive.
`CC(C)(C)NC(=O)[C@H]1CC[C@H]2[C@@H]3CC[C@H]4NC(=O)C=C[C@]4(C)[C@H]3CC[C@]12C`: the compound was classed as inactive.
Turning to `CCN1CN(CC)CN(CC)C1`, the outcome was inactive.
On the same count and under the same terms, as for `CCC(C)c1ccccc1` (centres undefined), the entry is “inactive”.
As for `CC1CCC(C(C)(C)S)C(=O)C1` (centres undefined), the call was inactive.
Turning to `Cc1cc(C)n(CO)n1`, the compound was classed as inactive.
Turning to `C1CCSC1`, the result was inactive.
Same read-out and setting: under `Cc1noc(NS(=O)(=O)c2ccc(N)cc2)c1C` stands “inactive”.
The same measure, in the same setting: under `C=CC(=O)OCCCCCCCC(C)C` stands “inactive”; under `CCOC(=O)OC(=O)OCC`, “inactive”; under `CC(=O)c1ccccc1O`, “inactive”.
For `CCCCNS(=O)(=O)c1ccccc1`, the call was inactive.
Consider `Clc1cccnc1`, for which the call was inactive.

The target in the next test is Oxysterols receptor LXR-beta (Homo sapiens) (UniProt P55055). Put plainly: ATG_LXRb_TRANS: Attagene TRANS-FACTORIAL HepG2 Assay for human Liver X Receptor beta (LXRb) (AID 2282981). The conditions noted are these: HepG2 Attagene TRANS GAL4-LXRb reporter, mRNA. In short, it runs like this: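 Gain-of-signal mRNA reporter endpoint, DMSO as negative control. Transiently transfected HepG2 cells carrying the NR-Gal4 chimera and GAL4-UAS reporter units were treated 24 h; transcripts quantified by RT-PCR and capillary electrophoresis fluorescence.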
Sequence of Oxysterols receptor LXR-beta (Homo sapiens) (P55055 whole entry, looked up, the tested form may be a part): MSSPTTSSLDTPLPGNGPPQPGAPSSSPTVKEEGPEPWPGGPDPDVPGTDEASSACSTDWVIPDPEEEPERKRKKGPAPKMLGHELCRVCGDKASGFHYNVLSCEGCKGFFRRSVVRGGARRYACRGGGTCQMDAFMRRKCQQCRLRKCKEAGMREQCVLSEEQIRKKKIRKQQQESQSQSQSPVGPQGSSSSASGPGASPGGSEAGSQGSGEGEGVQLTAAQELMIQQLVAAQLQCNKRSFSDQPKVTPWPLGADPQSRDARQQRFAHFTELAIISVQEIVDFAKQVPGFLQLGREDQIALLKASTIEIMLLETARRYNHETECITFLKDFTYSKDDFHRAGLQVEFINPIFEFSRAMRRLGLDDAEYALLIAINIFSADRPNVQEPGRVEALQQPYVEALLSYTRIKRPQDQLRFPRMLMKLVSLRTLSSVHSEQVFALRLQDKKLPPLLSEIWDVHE
Regarding `CC1(C)CC(O)CC(C)(C)N1[O]`, the result was inactive.
Regarding `CCC1COC(=O)O1` (centres undefined), the outcome was inactive.
As for `Oc1ccc(/C=C/c2cc(O)cc(O)c2)cc1`, the outcome was inactive.
In the case of `CC1(C)C(=O)N(CO)C(=O)N1CO`, the compound was classed as inactive.
Turning to `CC(C)(C)NC(=O)[C@H]1CC[C@H]2[C@@H]3CC[C@H]4NC(=O)C=C[C@]4(C)[C@H]3CC[C@]12C`, the outcome was inactive.
Take `CCN1CN(CC)CN(CC)C1`: the outcome was inactive.
For `CC(=O)OCc1ccccc1`, the result was inactive.
In the case of `CCC(C)c1ccccc1` (centres undefined), the call was inactive.
Regarding `CCCCOCCOCCOC(C)=O`, the compound was classed as inactive.
On to `CC1CCC(C(C)(C)S)C(=O)C1` (centres undefined), for which the outcome was inactive.
Take `Cc1cc(C)n(CO)n1`: the call was inactive.
In the case of `C1CCSC1`, the call was inactive.
For the compound `CCOC(=O)OC(=O)OCC`, the compound was called inactive.
On the same count and under the same terms, under `Cc1c(C(=O)c2c[nH]n(C)c2=O)ccc(S(C)(=O)=O)c1C1=NOCC1` stands “inactive”; under `CC(=O)c1ccccc1O`, “inactive”; under `CCNc1nc(NC(C)(C)C)nc(OC)n1`, “inactive”.
As for `CCCCNS(=O)(=O)c1ccccc1`, the compound was classed as inactive.

The next test addresses Hepatocyte nuclear factor 4-alpha (Homo sapiens) (UniProt P41235). Put plainly: ATG_HNF4a_TRANS: Attagene TRANS-FACTORIAL HepG2 Assay for human Hepatocyte Nuclear Factor 4 alpha (HNF4a) (AID 2282982). The conditions noted are these: HepG2 HNF4a transactivation reporter, mRNA readout. In short, it runs like this:
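Gain-of-signal mRNA induction, relative to DMSO vehicle, was read after 24 h compound treatment of HepG2 cells bearing transfected GAL4-UAS reporters. Detection used RT-PCR, 6-FAM primer extension and capillary electrophoresis.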
For the compound `CC1(C)CC(O)CC(C)(C)N1[O]`, the compound was classed as inactive.
The same measure, in the same setting: under `O=C(O)CCCC(=O)O` stands “inactive”; under `Clc1cc(Cl)c(Cl)c(Cl)c1Cl`, “inactive”; under `Oc1ccc(/C=C/c2cc(O)cc(O)c2)cc1`, “inactive”.
Same read-out and setting: as for `CC1(C)C(=O)N(CO)C(=O)N1CO`, the entry is “inactive”; as for `CC(C)CCCCCOC(=O)CS`, “inactive”; as for `Cc1ccc(S(=O)(=O)N=C=O)cc1`, “inactive”.
As for `CCC(C)c1ccccc1` (centres undefined), the call was inactive.
Take `CC1CCC(C(C)(C)S)C(=O)C1` (centres undefined): the result was inactive.
As to `Nc1cccc(N)n1`, the outcome was inactive.
On to `CCCSSCCC`, for which the compound was called inactive.
`C1CCSC1`: the compound was called inactive.
In the case of `Cc1noc(NS(=O)(=O)c2ccc(N)cc2)c1C`, the compound was classed as inactive.
Turning to `O=C(Oc1ccccc1)c1ccccc1C(=O)Oc1ccccc1`, the compound was classed as inactive.
Turning to `CO[Si](CCCS)(OC)OC`, the outcome was inactive.
Consider `Clc1cccnc1`, for which the compound was called inactive.

Test system in another test: not listed separately
Put plainly: ATG_M_06_TRANS: Attagene TRANS-FACTORIAL HepG2 Assay for M06 Transcription Factor (Internal Marker) (AID 2282983). The following applies: HepG2 Attagene TRANS M06 internal marker reporter. In short, it runs like this: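 HepG2 cells transiently transfected with GAL4-UAS multiple reporter units, dosed 24 h. Reporter RNA reverse-transcribed, PCR-amplified, 6-FAM-labeled, HpaI-digested and quantified by capillary electrophoresis; this internal-marker signal fitted upward relative to DMSO.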
As for `CC1(C)CC(O)CC(C)(C)N1[O]`, the outcome was inactive.
Consider `Clc1cc(Cl)c(Cl)c(Cl)c1Cl`, for which the compound was classed as inactive.
On the same count and under the same terms, under `CC(C)C(=O)OCCc1ccccc1` stands “inactive”; under `CC(C)(C)NC(=O)[C@H]1CC[C@H]2[C@@H]3CC[C@H]4NC(=O)C=C[C@]4(C)[C@H]3CC[C@]12C`, “inactive”; under `Cc1ccc(S(=O)(=O)N=C=O)cc1`, “inactive”.
As to `CC(=O)OCc1ccccc1`, the result was inactive.
Take `CCC(C)c1ccccc1` (centres undefined): the call was inactive.
As to `CCCCCCCCCCCC(=O)N(C)CC(=O)O`, the call was inactive.
Turning to `Nc1cccc(N)n1`, the outcome was inactive.
For `CCCSSCCC`, the compound was classed as inactive.
Consider `Cc1cc(C)n(CO)n1`, for which the result was inactive.
Regarding `C[Si]1(C)O[Si](C)(C)O[Si](C)(C)O[Si](C)(C)O[Si](C)(C)O1`, the compound was called inactive.
On the same count and under the same terms, as for `C1CCSC1`, the entry is “inactive”; as for `C=CC(=O)OCCCCCCCC(C)C`, “inactive”.
`CCOC(=O)OC(=O)OCC`: the compound was called inactive.
With `CCCCNS(=O)(=O)c1ccccc1`, the result was inactive.
As to `Cc1c(Cl)cccc1Cl`, the result was inactive.
